# High-throughput results as filed in PubChem.
# An excerpt weighted towards active compounds, which were near 3.2% of everything screened.
# NOTCH agonist: agonists of NOTCH signaling | activation, % at 2.5 µM | 15,000 compounds, 0.4% hits | NOTCH signaling luciferase reporter cells, luminescence | AID 434982; in the data active means activation above about 2.2%
# rat GALR2 ag: agonists of rat galanin receptor 2 (GALR2) | cell-based GALR2 agonist screen | activation, % at 10 µM | 16,000 compounds, 0.5% hits; in the data active means activation above about 15%
# TLR4-MyD88 inh: blocks binding of human TLR4 to MyD88 | O00206 | Cell-based TLR4-MyD88 binding inhibition assay | inhibition, % at 10 µM | 16,000 compounds, 0.06% hits; in the data active means inhibition above about 45%
# Target sequence (O00206 whole entry, looked up): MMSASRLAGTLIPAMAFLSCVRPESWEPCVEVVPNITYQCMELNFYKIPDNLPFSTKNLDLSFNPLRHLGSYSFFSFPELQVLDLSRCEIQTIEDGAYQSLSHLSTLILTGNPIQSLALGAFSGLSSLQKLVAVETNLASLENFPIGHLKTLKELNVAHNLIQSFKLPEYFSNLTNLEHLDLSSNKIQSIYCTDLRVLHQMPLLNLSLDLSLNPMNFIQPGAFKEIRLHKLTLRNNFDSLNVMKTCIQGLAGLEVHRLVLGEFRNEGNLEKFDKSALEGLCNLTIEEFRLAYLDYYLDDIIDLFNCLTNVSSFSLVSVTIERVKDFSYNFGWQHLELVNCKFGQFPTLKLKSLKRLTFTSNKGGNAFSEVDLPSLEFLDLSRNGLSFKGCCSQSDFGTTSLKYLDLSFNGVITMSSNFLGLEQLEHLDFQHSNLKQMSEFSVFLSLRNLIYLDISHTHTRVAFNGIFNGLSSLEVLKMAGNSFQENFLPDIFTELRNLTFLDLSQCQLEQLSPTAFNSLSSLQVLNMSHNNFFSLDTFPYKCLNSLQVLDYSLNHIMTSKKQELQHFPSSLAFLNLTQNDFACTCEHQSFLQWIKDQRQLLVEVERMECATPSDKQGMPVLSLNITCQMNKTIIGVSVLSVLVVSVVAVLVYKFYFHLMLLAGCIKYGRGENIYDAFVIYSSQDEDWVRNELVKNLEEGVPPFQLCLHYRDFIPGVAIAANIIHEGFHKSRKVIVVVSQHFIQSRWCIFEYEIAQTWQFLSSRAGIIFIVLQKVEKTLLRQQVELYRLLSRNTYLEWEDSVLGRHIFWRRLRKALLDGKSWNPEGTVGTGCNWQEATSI
# OPRK1 antag MB: blocks the human kappa opioid receptor, Maybridge compounds; OPRK1 cells, antagonist mode, fluorescence readout; inhibition, % at 9 µM; P41145; 16,000 compounds, 0.4% hits; in the data active means inhibition above about 50%
# S1P1 ag: activates the human S1P1 receptor; P21453; S1P1 agonist cell-based reporter assay; activation, % at 4.5 µM; 16,000 compounds, 1.5% hits; AID 1044; in the data active means activation above about 80%
# PME-1 Maybr inh: inhibitors of human PME-1 in Maybridge library; recombinant PME-1, FP-Rh probe fluorescence polarization; inhibition, % at 9 µM; 16,000 compounds, 0.5% hits; AID 2291; in the data active means inhibition above about 30%
# An asterisk follows results filed as active; . = no result given.
SMILES,NOTCH agonist,rat GALR2 ag,TLR4-MyD88 inh,OPRK1 antag MB,S1P1 ag,PME-1 Maybr inh
COc1ccc(S(=O)(=O)N2CCN(c3ccc(C(F)(F)F)cc3[N+](=O)[O-])CC2)cc1OC,-0.7,79.7*,-1.8,-30.8,51.3,5.1
CC(C)(O)C#Cc1ccccn1,-0.5,27.2*,3.3,-6.0,-19.1,-0.3
O=C(Cc1ccc([N+](=O)[O-])cc1)Nc1nccs1,3.0*,-6.4,-0.1,-20.1,2.3,3.6
C#Cc1cccc(NC(=O)c2sc3nc4c(c(-c5cccs5)c3c2N)CCCC4)c1,1.0,-1.7,-4.5,64.7*,21.0,-0.9
Fc1ccc(-c2nnnn2-c2ccccc2C(F)(F)F)cc1,-0.4,-6.5,-1.2,2.7,14.5,6.9
COc1ccc(-c2cc(C(F)(F)F)nc(N)n2)cc1,-1.0,-3.0,-1.9,-3.7,50.4,5.5
Cn1ccnc1CS(=O)(=O)c1cc(Cl)c(Oc2ccc([N+](=O)[O-])cc2Cl)c(Cl)c1,-0.4,-6.0,2.4,-13.5,104.5*,0.3
CCOC(=O)COc1cccc([N+](=O)[O-])c1,3.0*,-8.0,-5.2,3.1,-9.7,5.3
Clc1ccc(-n2nnc(/C=C/C=C/N3CCOCC3)n2)cc1,-0.8,29.9*,-4.5,7.8,5.3,-19.8
c1cnc(-c2nc(C34CC5CC(CC(C5)C3)C4)cs2)cn1,-0.3,-9.3,0.0,-5.6,0.4,0.7
O=C1c2cccc3c([N+](=O)[O-])ccc(c23)C(=O)N1Cc1cccnc1,-1.1,-7.6,7.6,24.0,-1.9,32.9*
O=[N+]([O-])c1cccnc1NCCc1ccccn1,-0.3,-2.0,3.2,22.9,-10.0,-1.1
COC(=O)c1ccc(S(=O)(=O)NCCN2CCNC2=O)n1C,-0.5,-7.4,7.1,-5.6,-4.6,0.6
CC(C)(C)c1cc2nc(C(F)(F)F)cc(NNC(=O)Nc3ccc(OC(F)(F)F)cc3)n2n1,0.5,0.3,-6.5,3.0,82.0*,-105.9
Cc1ccc(NC(=O)Nc2ccc(OCc3ccccc3)cc2)cc1NS(C)(=O)=O,.,-5.6,-12.7,-4.8,88.1*,3.7
CN1C2CCC1CC(NC(=O)CSCc1ccc(Cl)cc1Cl)C2 (centres undefined),-0.2,51.2*,-10.8,11.9,-2.2,8.8
CC(=O)Nc1sc(=Nc2ccc(C)c(C)c2)n(C(C)=O)c1-c1ccc2c(c1)OCO2,-0.9,-6.5,4.8,-11.0,-7.8,35.3*
CC(C)(C)c1ccc(Oc2ccc(NC(=O)c3ccco3)cn2)cc1,0.1,-3.4,0.4,11.2,37.6,3.4
CCOC(=O)Cn1c(=O)c(-c2nc(-c3ccc(Cl)cc3)cs2)cn(C(C)C)c1=O,-0.6,15.6*,-0.1,-1.8,9.6,-0.1
CCCCCCCCCCCC(=O)ON1C(=O)CCC1=O,-0.9,-2.9,4.3,50.5*,-4.6,5.0
O=C(Nc1ccc(Oc2cccc(C(F)(F)F)c2)nc1)c1ccc2c(c1)CCO2,-0.9,-1.0,-5.7,-8.5,90.1*,-7.1
CN(C)c1ccc(-n2nnnc2SCC(=O)c2cc3ccccc3o2)cc1,0.0,-2.9,1.2,1.9,-26.4,-1.5
Cc1ccc(NC(=O)C(=O)N/N=C/c2ccc3c(c2)OCO3)cc1C,0.0,-8.5,7.8,-8.1,-4.0,-5.0
O=[N+]([O-])c1cccc(-c2c[nH]c(=S)[nH]2)c1,-0.2,-6.9,-1.9,-3.6,-4.8,2.3
CN(C(=O)Nc1ccc(OC(F)(F)F)cc1)C1CCCCC1,.,-7.6,-4.8,2.4,-10.5,5.7
SMILES,NOTCH agonist,rat GALR2 ag,TLR4-MyD88 inh,OPRK1 antag MB,S1P1 ag,PME-1 Maybr inh
O=C(Nc1ccc(Cl)cc1Cl)c1cc([N+](=O)[O-])cc2c1-c1ccc([N+](=O)[O-])cc1C2=O,0.2,-10.9,-3.9,52.7*,21.9,1.1
O=C(Nc1ccccc1)O/N=C/c1ccc(F)c(Cl)c1,1.8,-9.4,-4.0,3.0,7.3,0.9
O=C1Nc2ccc(OC(F)(F)F)cc2C1=O,-0.4,25.8*,10.0,12.8,7.7,-2.8
COc1ccc(/C=C(\C#N)C(N)=S)cc1,-1.1,-0.1,14.1,0.5,108.8*,4.1
CN(C)c1ccc(NC(=O)Nc2ccc(OCc3ccccc3)cc2)cc1,-0.2,-7.1,-3.6,13.6,6.8,2.0
Cc1cc(C(=O)NN)ccc1[N+](=O)[O-],-0.2,-4.5,-0.3,23.0,-1.6,5.3
CCOC(=O)/C(C#N)=C/c1ccccc1,-0.2,-4.8,-7.5,17.6,-2.0,6.7
COC(=O)c1ccc(C(=O)OC)c(NC(=O)COCC(=O)O)c1,-0.6,-6.3,2.9,-2.0,-13.6,2.8
COc1ccc([N+](=O)[O-])c(C=C(C#N)C#N)c1OC,-5.5,-9.9,1.2,11.6,-5.9,8.2
C/C=C/CC(=O)NCC(N)=O,-0.5,-4.3,1.4,13.3,-1.8,5.6
O=C(CN1CCN(Cc2ccccc2)CC1)Nc1ccc(C(F)(F)F)cc1Cl,-0.1,-6.4,3.5,-5.9,-8.2,3.9
CCOC(=O)/C(C#N)=C/c1cn(-c2ccccc2)nc1-c1ccccc1,-0.1,69.5*,5.4,2.1,-6.0,-0.8
Cn1cc(C(=O)O/N=C(\N)c2ccc(C(C)(C)C)cc2)c(C(F)(F)F)n1,0.0,-5.6,-10.7,34.7,100.0*,-7.7
O=C(Cc1ccc([N+](=O)[O-])cc1)Nc1c(F)cccc1F,0.9,-3.4,-3.0,2.5,-5.1,1.0
N#Cc1c(C(F)(F)F)c([N+](=O)[O-])c(-c2cccc([N+](=O)[O-])c2)[nH]c1=O,-1.0,25.1*,-8.7,-15.2,-2.5,3.5
O=C1c2cccc3c([N+](=O)[O-])ccc(c23)C(=O)N1NCCO,-0.7,-10.3,24.3,41.3,22.5,18.5
Cc1onc(-c2ccccc2)c1C(=O)N=S(C)(=O)c1ccccc1 (centres undefined),-0.8,-4.1,-7.1,-3.3,-0.7,0.5
N#CC(C#N)=C1c2cc(S(N)(=O)=O)cc([N+](=O)[O-])c2-c2c1cc(S(N)(=O)=O)cc2[N+](=O)[O-],-0.3,-10.8,-20.9,5.0,-13.7,72.7*
C/S(=N\S(=O)(=O)c1ccc(Cl)cc1)c1sc(Cl)c2c1C(=O)CC(C)(C)C2 (centres undefined),0.0,-3.0,-11.9,12.2,82.6*,-7.0
CNc1ncnc(NNC(=O)Nc2ccc(OC(F)(F)F)cc2)c1[N+](=O)[O-],-0.9,-5.7,9.1,2.7,-23.7,3.6
COC(=O)c1cc(-c2ccc(OC)cc2)c(-c2ccc(OC)cc2)s1,-0.1,-12.1,-9.7,78.4*,6.0,7.5
COCCCNC(=O)c1ccc(N=Cc2ccccc2O)cc1,0.9,-4.3,-8.9,11.2,4.5,0.8
COC(=O)c1sc(S(=O)(=O)Nc2ccc(OC)cc2)cc1Cl,-0.4,-4.1,6.2,10.3,10.0,-22.0
O=C(Nc1cccc(C(F)(F)F)c1)Nc1ccc2nonc2c1,-0.6,-0.6,-19.0,-1.9,59.4,3.3
N/C(=N/OC(=O)c1ccno1)c1ccc(C(F)(F)F)cc1,-1.0,-3.0,8.6,6.4,19.2,-0.5
COc1ccc(-c2cc(C(F)(F)F)n3nc(-c4ccco4)cc3n2)cc1OC,-0.5,26.9*,6.6,-11.9,52.5,-14.4
Cc1noc(C)c1C(=O)N1CCN(c2ncc(C(F)(F)F)cc2Cl)CC1,0.0,-6.3,3.7,10.8,-0.8,2.0
